Measurements taken from PubChem BioAssay AID1159607 (Small Molecule Screening Facility, UW Madison, 2016).
Where “and” joins values, the source holds several entries; their conditions need not be identical. Equal values may be shown once. Among all 70,000 compounds or so, about 400 (0.57%) were called active. For the sample, actives were picked, then their nearest neighbours and some compounds at random. Unmarked numbers belong to inactive results. No stated cut-off is given here; in the data, active means FP signal below about 40; inactive means the rest.

What follows are molecules tested on RMI core complex (RMI1/RMI2) binding to FANCM MM2 peptide, human (assay: disruptors of RMI1/RMI2 association with MM2 peptide – biochemical, fluorescence polarization, human, primary screen (AID 1159607)). Details: RMI core complex with F-MM2 peptide, at 33 µM, active compounds read low.

Row | Compound | FP signal (polarization)
1 | Cc1ccc(NC(=O)C(=O)Nc2cc(F)ccc2F)cc1N1CCCC1=O | 54
2 | CCSc1cccc(C(=O)Nc2ccc3nc(C)sc3c2)c1 | 80
3 | COc1ccc(S(=O)(=O)CC(=O)Nc2cc(C)nn2-c2nc3ccccc3s2)cc1 | 78
4 | C=CCc1cccc2cc(C(=O)Nc3cc(OC)c(Cl)cc3OC)c(=O)oc12 | 60
5 | COc1ccc(N)cc1N1CCCCC1=O | 62
6 | COc1cn(CC(=O)Nc2cccc(F)c2)c(CN2CCN(c3ccccc3)CC2)cc1=O | 54
7 | Cc1ccc2nc(N(CCN(C)C)C(=O)c3ccc(S(=O)(=O)N4CCCCCC4)cc3)sc2c1 | 90
8 | COc1ccc(Oc2cccc(Cl)c2CNC(=O)c2ccccc2N)cc1 | 60
9 | CCc1nnc(NC(=O)CSc2ccc3nc(-c4ccccc4)cn3n2)s1 | 55
10 | CCSc1nnc(NC(=O)c2cc(=O)c(OC)co2)s1 | 64
11 | O=C(Cn1cnc(-c2ccc(F)cc2)cc1=O)N1CCN(c2cccc(Cl)c2)CC1 | 70
12 | CCn1cc(C(=O)N2CCN(Cc3cc(C)ccc3C)CC2)c2nn(-c3ccccc3)c(=O)c-2c1 | 64
13 | COc1ccc(-c2nnc(NC(=O)c3cc(Cl)sc3Cl)o2)c(OC)c1 | 62
14 | Nc1cc(-c2ccccc2)no1 | 63
15 | O=C(O)CCNC(=S)Nc1ccc(F)c(Cl)c1 | 54
16 | Nc1cc(=O)[nH]c(SCC(=O)Nc2ccc(S(N)(=O)=O)cc2)n1 | 61
17 | COc1ccc(CCS(=O)(=O)Nc2ccc3c(c2)N(C)C(=O)C(C)(C)CO3)cc1 | 67
18 | CCCOc1ccc(Cn2c3ccccc3c3nc4ccccc4nc32)cc1 | 60
19 | CCOc1ccccc1C(=O)NCC(=O)N1CCOC(c2ccccc2)C1 (stereo unspecified) | 73
20 | COC(=O)c1cccn1-c1ccc(F)cc1 | 56
21 | C=CCn1c(SCCC(=O)Nc2scc(-c3ccc(Cl)cc3)c2C(=O)OCC)nc2sc3c(c2c1=O)CCC(C)C3 (stereo unspecified) | 84

Row | Compound | FP signal (polarization)
22 | COc1ccc(C)c2sc(N(Cc3cccnc3)C(=O)/C=C/c3ccccc3)nc12 | 55
23 | O=C(Nc1ccc(Br)cc1)Nc1c[nH]c2ccccc12 | 56
24 | CS(=O)(=O)NCC(c1ccco1)N1CCOCC1 (stereo unspecified) | 57
25 | CCN1C(=O)Cc2cc(NC(=O)c3ccc(F)c(F)c3)ccc21 | 68
26 | COc1cn(CC(=O)Nc2ccc(C)cc2C)c(CSc2nnnn2C)cc1=O | 52
27 | CCOC(=O)N1CCN(C(=O)COc2coc(CN3CCc4ccccc43)cc2=O)CC1 | 57
28 | O=C(CN1C(=O)c2ccccc2C1=O)Nc1nnc(-c2ccco2)o1 | 63
29 | O=S(=O)(NCC(c1ccsc1)N1CCOCC1)c1ccc(F)cc1F (stereo unspecified) | 65
30 | Cn1nc(-c2ccc3ccccc3c2)c(=O)n(C)c1=S | 50
31 | CC1CCc2c(sc(NC(=O)c3cccc([N+](=O)[O-])c3)c2C#N)C1 (stereo unspecified) | 48
32 | O=C(CSc1nnc(CNC(=O)c2ccc(F)cc2)o1)Nc1ccc2c(c1)OCO2 | 57
33 | Cc1nc(-c2ccc(S(=O)(=O)N3CCN(C(=O)c4ccco4)CC3)s2)cs1 | 60
34 | CC(=O)SCC(=O)Nc1sccc1C#N | 66
35 | CCOC(=O)N1CCc2c(sc(NC(=O)c3ccccc3I)c2C#N)C1 | 63
36 | O=C(Cc1csc(Nc2ccccc2)n1)NCc1ccccc1Cl | 63
37 | CC(=O)c1ccc(NC(=O)CSc2nc(C(F)(F)F)cc(=O)[nH]2)cc1 | 54
38 | O=C(CSc1nnc(NC(=O)c2ccc(Br)o2)s1)Nc1cc(C(F)(F)F)ccc1Cl | 64
39 | COc1ccc(S(=O)(=O)NNC(=O)CSCc2nc(-c3ccc(Cl)cc3)cs2)cc1 | 78 and 65
40 | CSc1nc2ccc(NC(=O)c3ccc(Oc4ccc(C(=O)Nc5ccc6nc(SC)sc6c5)cc4)cc3)cc2s1 | 63
41 | COc1cccc(-n2c(=S)sc3c(=O)[nH]c(SCC(=O)Nc4ccc(C)c(F)c4)nc32)c1 | 48
42 | Cc1nc2sc(C)c(C)n2c(=O)c1NC(=O)c1c(F)cccc1Cl | 66

Row | Compound | FP signal (polarization)
43 | COc1cc(-c2nnc(NC(=O)c3ccc([N+](=O)[O-])cc3)o2)cc(OC)c1OC | 54
44 | CCOC(=O)c1ccc(NC(=O)CSc2nnc(NC(=O)COc3ccc(Cl)cc3Cl)s2)cc1 | 62
45 | COc1ccc(OC)c(-c2cc3ccc(O)c(CN4CCN(C)CC4)c3oc2=O)c1 | 37 (active)
46 | Cc1ccc(-c2nc(N3CCOCC3)sc2-c2ccc([N+](=O)[O-])cc2)cc1 | 74
47 | Oc1ccc(Br)cc1C=Nc1ccccn1 | 41
48 | COc1ccc2oc(-c3csc(NC(=O)C4COc5ccccc5O4)n3)cc2c1 (stereo unspecified) | 66
49 | Cc1c(NC(=S)Nc2ccc3c(c2)OCO3)c(=O)n(-c2ccccc2)n1C | 59
50 | CCn1nc(C(=O)Nc2cc(C)nn2-c2nc3ccc(OC)cc3s2)cc1C | 71
51 | COC(=O)c1cc(OC)c(OC)cc1NC(=O)C1Cc2ccccc2C(=O)O1 (stereo unspecified) | 56
52 | COc1ccc(NC(=O)c2c(F)cccc2F)cc1N1CCCCC1=O | 54
53 | CSc1cccc(NC(=O)C(=O)NCCN2CCN(c3ccccc3F)CC2)c1 | 87
54 | NC(=O)c1c(NC(=O)CCSc2ccc(Cl)cc2)sc2c1CCCCC2 | 102
55 | COC(=O)Nc1ccc2c(c1)C(=O)N(C)c1ccccc1O2 | 57
56 | CCOC(=O)c1ccc2nc(NC(=O)/C=C/c3ccccc3Cl)sc2c1 | 62
57 | Cc1ccnc(NS(=O)(=O)c2ccc(NC(=O)c3ccc([N+](=O)[O-])o3)cc2)n1 | 61
58 | O=C(Nc1ccc([N+](=O)[O-])cc1)Nc1nc(-c2nc3ccccc3s2)cs1 | 65
59 | Cc1cc(-c2nnc(NC(=O)/C=C/c3ccccc3Cl)o2)nn1C | 63
60 | CCCC(=O)Nc1cc(-c2cn3nc(OC)ccc3n2)ccc1OC | 70
61 | COc1ccccc1/C=C/C(=O)NC(=S)N1CCCC1 | 59
